Read-out in assay [1]: Monokine induced gamma interferon (MIG), CXCL9 (gene 4283)
The assay can be described thus: BSK_hDFCGF_MIG: BioMAP Diversity Plus: hDFCGF Assay for Monokine induced gamma interferon (MIG) Biomarker Activity (AID 2283063). The following applies: primary human foreskin fibroblasts; actives raise or lower the signal. In short, it runs like this: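 Human primary foreskin fibroblasts in the hDFCGF system, exposed to test chemical for 24 h; MIG measured by ELISA. Bidirectional curve fitting against DMSO negative control as activity baseline.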

Read-out in assay [2]: Vascular cell adhesion molecule 1 (VCAM1), VCAM1 (gene 7412)
The assay can be described thus: BSK_hDFCGF_VCAM1: BioMAP Diversity Plus: hDFCGF Assay for Vascular cell adhesion molecule 1 (VCAM1) Biomarker Activity (AID 2283065). The conditions noted are these: primary human foreskin fibroblasts; actives raise or lower the signal. The method in brief:
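ELISA readout of VCAM-1 on human dermal fibroblast primary cultures, 24 h after chemical exposure. Gain or loss of signal fitted in both directions against DMSO baseline.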

Read-out in assay [3]: Plasminogen activator inhibitor-1 (PAI1), SERPINE1 (gene 5054)
Kind of assay: BSK_hDFCGF_PAI1: BioMAP Diversity Plus: hDFCGF Assay for Plasminogen activator inhibitor-1 (PAI1) Biomarker Activity (AID 2283066). The following applies: primary human foreskin fibroblasts; actives raise or lower the signal. In short, it runs like this:
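Fibroblasts from human foreskin were treated with test chemical. After 24 h, PAI-1 was measured by ELISA. Activity was fitted in both directions relative to DMSO.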

Read-out in assay [4]: Intercellular Adhesion Molecule 1 (ICAM1), ICAM1 (gene 3383)
Kind of assay: BSK_KF3CT_ICAM1: BioMAP Diversity Plus: KF3CT Assay for Intercellular Adhesion Molecule 1 (ICAM1) Biomarker Activity (AID 2283067). The conditions noted are these: primary human keratinocytes with fibroblasts; actives raise or lower the signal. The method in brief:
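Cell-surface ICAM-1 was measured by ELISA 24 h after dosing primary human skin keratinocytes co-cultured with fibroblasts. Parallel SRB staining tracked overt cytotoxicity. Gain or loss of signal was fitted relative to DMSO.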

Read-out in assay [5]: Interferon-gamma inducible Protein 10 (IP10), CXCL10 (gene 3627)
Kind of assay: BSK_KF3CT_IP10: BioMAP Diversity Plus: KF3CT Assay for Interferon-gamma inducible Protein 10 (IP10) Biomarker Activity (AID 2283068). The following applies: primary human keratinocytes with fibroblasts; actives raise or lower the signal. The method in brief: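 Signal is secreted/surface IP-10 by ELISA in a human primary skin co-culture of keratinocytes and foreskin fibroblasts, taken 24 h post-dosing; DMSO served as negative control.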

Assay [6] can be described thus: BSK_KF3CT_SRB: Viability Assessment in the BioMAP Diversity Plus: KF3CT Assay (AID 2283069).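 Also: read 24 h after compound addition.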 The following applies: primary human keratinocytes with fibroblasts. In short, it runs like this:
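Overt cytotoxicity is assessed as total protein by sulforhodamine B staining in parallel human skin co-cultures at 24 h after dosing. DMSO serves as negative control and baseline.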

Read-out in assay [7]: Interleukin-1 alpha (IL1a), IL1A (gene 3552)
The assay can be described thus: BSK_KF3CT_IL1a: BioMAP Diversity Plus: KF3CT Assay for Interleukin-1 alpha (IL1a) Biomarker Activity (AID 2283070). The conditions noted are these: primary human keratinocytes with fibroblasts; actives raise or lower the signal. In short, it runs like this:
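Readout is IL-1a level by ELISA, compared bidirectionally with DMSO as baseline. Cells: human keratinocytes co-cultured with foreskin fibroblasts, harvested 24 h post-dose.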

Read-out in assay [8]: TIMP metallopeptidase inhibitor 2 (TIMP2), TIMP2 (gene 7077)
The assay can be described thus: BSK_KF3CT_TIMP2: BioMAP Diversity Plus: KF3CT Assay for TIMP metallopeptidase inhibitor 2 (TIMP2) Biomarker Activity (AID 2283071). The conditions noted are these: primary human keratinocytes with fibroblasts; actives raise or lower the signal. In short, it runs like this:
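Chemicals were dosed onto human skin primary co-cultures of keratinocytes and foreskin fibroblasts, and TIMP-2 was measured by ELISA after 24 hours. Activity in either direction was fitted relative to DMSO.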

Read-out in assay [9]: Transforming growth factor beta 1 (TGFb1), TGFB1 (gene 7040)
The assay can be described thus: BSK_KF3CT_TGFb1: BioMAP Diversity Plus: KF3CT Assay for Transforming growth factor beta 1 (TGFb1) Biomarker Activity (AID 2283072). The following applies: primary human keratinocytes with fibroblasts; actives raise or lower the signal. The method in brief: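 KF3CT co-culture (keratinocytes + fibroblasts), 24 h exposure → TGF-b1 ELISA → bidirectional fit, DMSO = baseline. Parallel SRB total-protein staining (0.1% SRB, 10% TCA fixation, 560 nm) for cytotoxicity.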

Read-out in assay [10]: C-C motif chemokine 2 (Homo sapiens) (UniProt P13500)
The assay can be described thus: BSK_KF3CT_MCP1: BioMAP Diversity Plus: KF3CT Assay for Monocyte Chemoattractant Protein 1 (MCP1/CCL2) Biomarker Activity (AID 2283073). The conditions noted are these: primary human keratinocytes with fibroblasts; actives raise or lower the signal. The method in brief:
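ELISA read-out of MCP-1, 24 h post-dose, in primary human skin keratinocytes co-cultured with fibroblasts. Parallel SRB staining monitors cytotoxicity; changes fitted both directions relative to DMSO.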

Read-out in assay [11]: Matrix Metallopeptidase 9 (MMP9), MMP9 (gene 4318)
The assay can be described thus: BSK_KF3CT_MMP9: BioMAP Diversity Plus: KF3CT Assay for Matrix Metallopeptidase 9 (MMP9) Biomarker Activity (AID 2283074). The conditions noted are these: primary human keratinocytes with fibroblasts; actives raise or lower the signal. In short, it runs like this: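 Values come from bidirectional fitting relative to DMSO of MMP-9 levels, which were measured by ELISA. Measurements were taken 24 h after chemical dosing of a keratinocyte and foreskin fibroblast co-culture.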

Read-out in assay [12]: urokinase plasminogen activator (uPA), PLAU (gene 5328)
The assay can be described thus: BSK_KF3CT_uPA: BioMAP Diversity Plus: KF3CT Assay for urokinase plasminogen activator (uPA) Biomarker Activity (AID 2283075). The following applies: primary human keratinocytes with fibroblasts; actives raise or lower the signal. The method in brief:
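Values derive from bidirectional fitting against DMSO controls. Keratinocyte/foreskin fibroblast co-cultures received chemical; 24 h later uPA was detected by ELISA, with SRB total-protein staining in parallel wells for overt cytotoxicity.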

Read-out in the next assay: CD40, CD40 (gene 958)
The assay can be described thus: BSK_LPS_CD40: BioMAP Diversity Plus: LPS Assay for CD40 Biomarker Activity (AID 2283076). The following applies: primary human HUVEC with PBMC; actives raise or lower the signal. In short, it runs like this: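 In the LPS system of human endothelial cells with peripheral blood mononuclear cells, CD40 levels were read by ELISA 24 h post-treatment. Signal changes in either direction were fitted against the DMSO baseline, with parallel SRB protein staining.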

Read-out in assay [13]: E-selectin (Homo sapiens) (UniProt P16581)
The assay can be described thus: BSK_LPS_Eselectin: BioMAP Diversity Plus: LPS Assay for Eselectin Biomarker Activity (AID 2283077). The conditions noted are these: primary human HUVEC with PBMC; actives raise or lower the signal. In short, it runs like this: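 E-selectin ELISA on LPS-stimulated endothelial cell/PBMC co-cultures, read 24 h post-treatment; gains and losses fitted against DMSO. Parallel SRB staining (0.1% SRB after 10% TCA fixation, 560 nm) flags overt cytotoxicity.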

Read-out in assay [14]: Interleukin-8 (IL8), CXCL8 (gene 3576)
Kind of assay: BSK_LPS_IL8: BioMAP Diversity Plus: LPS Assay for Interleukin-8 (IL8) Biomarker Activity (AID 2283078). The following applies: primary human HUVEC with PBMC; actives raise or lower the signal. In short, it runs like this: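 ELISA read-out of IL-8 after 24 h chemical treatment of LPS-activated endothelial/PBMC human primary co-cultures. Changes either up or down relative to DMSO; overt cytotoxicity checked by sulforhodamine B staining in parallel wells.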

Assay [15] is described as follows: BSK_LPS_SRB: Viability Assessment in the BioMAP Diversity Plus: LPS Assay (AID 2283079).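 Also: total protein by sulforhodamine B absorbance as a cytotoxicity measure; measured one day after compound addition.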 The conditions noted are these: primary human HUVEC with PBMC. In short, it runs like this:
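SRB viability endpoint: cells fixed with 10% TCA, stained with 0.1% SRB, read at 560 nm, 24 h post-dose. HUVEC/PBMC co-culture; signal change in either direction scored relative to DMSO.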

Read-out in assay [16]: Interleukin-1 alpha (IL1a), IL1A (gene 3552)
The assay can be described thus: BSK_LPS_IL1a: BioMAP Diversity Plus: LPS Assay for Interleukin-1 alpha (IL1a) Biomarker Activity (AID 2283080). The conditions noted are these: primary human HUVEC with PBMC; actives raise or lower the signal. In short, it runs like this:
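Readout is IL-1a level by ELISA, 24 h post-dose, fitted as gain or loss relative to DMSO. System: LPS-activated human primary co-culture of vascular endothelium and peripheral blood mononuclear cells, with parallel SRB total-protein cytotoxicity.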

Read-out in assay [17]: Monocyte Chemoattractant Protein-1 (MCP1), CCL2 (gene 6347)
The assay can be described thus: BSK_LPS_MCP1: BioMAP Diversity Plus: LPS Assay for Monocyte Chemoattractant Protein-1 (MCP1) Biomarker Activity (AID 2283081). The conditions noted are these: primary human HUVEC with PBMC; actives raise or lower the signal. The method in brief: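 Secreted MCP-1 read by ELISA at 24 h post-dosing in an LPS-activated co-culture of endothelial cells with peripheral blood mononuclear cells. Fits run in both directions, DMSO as baseline; parallel SRB staining tracks overt cytotoxicity.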

Assay [18] is described as follows: BSK_LPS_PGE2: BioMAP Diversity Plus: LPS Assay for Prostaglandin E2 (PGE2) Biomarker Activity (AID 2283082). The conditions noted are these: primary human HUVEC with PBMC; actives raise or lower the signal. The method in brief: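 Compounds were added to the LPS co-culture of endothelium and PBMC, and PGE2 was measured by ELISA after 24 h. Responses in either direction were fitted with DMSO as baseline.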

Each structure is given as a SMILES string. Some structures have more than one record in an assay (separate samples or runs), and their calls can disagree. The source made the active and inactive calls. The calls were made as follows: active = hit-call score of the fitted dose curve at least 0.9, where 1 is the maximum; inactive = score below 0.9.

Consider four molecules from PubChem BioAssay (EPA / NIEHS).

Chain of E-selectin (Homo sapiens) (P16581 whole entry, looked up): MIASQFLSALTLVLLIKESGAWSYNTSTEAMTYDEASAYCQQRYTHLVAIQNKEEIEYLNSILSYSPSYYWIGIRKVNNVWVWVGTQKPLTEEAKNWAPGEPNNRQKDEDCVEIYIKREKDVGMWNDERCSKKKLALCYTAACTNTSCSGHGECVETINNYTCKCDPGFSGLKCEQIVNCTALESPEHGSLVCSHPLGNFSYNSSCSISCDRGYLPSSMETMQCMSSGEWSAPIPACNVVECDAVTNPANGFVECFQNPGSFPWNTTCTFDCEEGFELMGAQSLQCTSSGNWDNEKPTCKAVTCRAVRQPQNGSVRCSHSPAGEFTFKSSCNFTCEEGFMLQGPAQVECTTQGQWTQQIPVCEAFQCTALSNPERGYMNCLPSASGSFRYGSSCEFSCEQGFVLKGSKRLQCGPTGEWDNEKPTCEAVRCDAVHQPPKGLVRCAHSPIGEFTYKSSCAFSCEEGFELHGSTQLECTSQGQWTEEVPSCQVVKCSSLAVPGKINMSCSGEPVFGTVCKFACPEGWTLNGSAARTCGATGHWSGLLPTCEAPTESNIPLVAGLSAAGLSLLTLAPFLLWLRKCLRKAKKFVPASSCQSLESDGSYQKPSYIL

By AC50 is commonly meant the midpoint of the concentration-response curve, whichever way the signal moves. For `c1ccc2sc(SNC3CCCCC3)nc2c1`, the outcome in [1], in [2], in assay [3], in assay [4], in [5] and in [6] was inactive. Besides, the outcome in assay [7], in assay [8], in [9], in assay [10], in [11] and in assay [12] was inactive. Further, the outcome in the assay with CD40, CD40 (gene 958) was “inactive”; in [13], “inactive”; in [14], “inactive”; in assay [15], “inactive”; in assay [17] it was “inactive”; in assay [18] it was “inactive”. Also, the AC50 in [16] was 30.2 µM (active).

In the case of `CCOP(=O)(OCC)SCCSCC`, the result in assay [1], in assay [2], in assay [3], in [4], in [5] and in assay [6] was inactive. For the same molecule, the outcome was “inactive” in assay [7]; “inactive” in [8]; “inactive” in assay [9]; “inactive” in [11]; “inactive” in assay [12]; “inactive” in the assay with CD40, CD40 (gene 958). The result in [13], in assay [14], in [15], in assay [16], in assay [17] and in assay [18] was inactive.

As to `O=C(Cc1ccccc1)OCCc1ccccc1`, the result in assay [1], in assay [2], in assay [3], in [4], in assay [5] and in assay [6] was inactive. Besides, the outcome is “inactive” in assay [7]; “inactive” in [8]; “inactive” in [10]; “inactive” in assay [11]; “inactive” in assay [12]; “inactive” with CD40, CD40 (gene 958). Moreover, the outcome in [13], in assay [14], in [15], in assay [16], in assay [17] and in [18] was inactive. Also, in [16], the AC50 is 3.97 µM (active).

For `Cc1cc(C)cc(C)c1`, the result in assay [1], in [2], in assay [3], in [4], in [5] and in assay [6] was inactive. In addition, the outcome is “inactive” in assay [7]; “inactive” in assay [8]; “inactive” in [9]; “inactive” in assay [11]; “inactive” in assay [12]; “inactive” with CD40, CD40 (gene 958). The result in [13], in assay [14], in assay [15], in [16], in assay [17] and in [18] was inactive.
